The source made the active and inactive calls. Where a call stands in place of a potency, no number is given. Calls come from the whole dose curve; as a rule, active = well fitted activation curve with a large enough effect; inconclusive = small, poorly fitted or top-dose-only effect; inactive = no such curve, though single readings can be large or run the other way.

The nature of the test: Counterscreen for Identifying a Potential Treatment of Ataxia-Telangiectasia: Hit Validation. The note with it: cell-free AlphaLISA/AlphaScreen artifact counterscreen, PBS only, no cells; series mostly up to 76.9 µM. Put shortly:
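Cell-free AlphaLISA counterscreen: compounds (up to 76.7 uM final) in PBS with detection mix of anti-pKAP1 and anti-KAP1 antibodies on donor/acceptor beads plus lysis buffer, incubated 6 hr at 25C before AlphaScreen read.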
As to `COCCCNC(=O)c1c[nH]c2ccc(S(=O)(=O)N(C)c3ccccc3C)cc2c1=O`, the Potency result was “inactive”. The entry for `O=C1NC(=Nc2ccccc2)CS1` is “inactive”; for `CC1(C)CC2(CCO1)OC(=O)CC2C(=O)Nc1c(Cl)cccc1Cl` (stereo not given) it is “inactive”; for `CCOc1ccc(NC2=NCC(=O)N2Cc2cccs2)cc1` it is “inactive”. For the molecule `O=C1C(Cl)=C(Nc2ccccc2)C(=O)c2ccccc21`, the Potency entry is “inactive”. The same measure for `OC1(CC#CCN2CCCCC2)c2ccccc2-c2ccccc21`: “inactive”; for `O=C1C2C3C=CC(CC3)C2C(=O)N1c1cccc(Br)c1` (stereo not given): “inactive”; for `Oc1cccc(NC(=S)N=Nc2c(O)[nH]c3ccccc23)c1`: “inactive”. The same measure for `O=C(NCc1ccccc1)c1cccnc1Sc1ccccc1`: “inactive”; for `Cc1ccc(C(=O)c2c(C)oc3c2C(=O)C(=O)c2ccccc2-3)cc1`: “inactive”. The entry for `CC(C)(CO)NC(=O)c1ccc2c(c1)C(=O)c1ccccc1-2` is “inactive”. As to `COc1cccc(C(=O)NOCc2ccc(C)cc2)c1OC`, the Potency entry is “inactive”. Regarding `Cn1c(=O)[nH]c(=O)c2[nH]c(N(Cc3ccccc3)Cc3ccccc3)nc21`, the Potency result is “inactive”. The entry for `COc1ccc(-n2c(=S)[nH]c3ccccc3c2=S)cc1` is “inactive”; for `COc1ccc(C2NC(=S)NC3=C2N2CCC3CC2)cc1` (stereo not given) it is “inactive”. The entry for `CC1CC(C)CN(C(=O)COC(=O)c2c[nH]c3ccccc23)C1` (stereo not given) is “inactive”; for `O=C(CCC(=O)c1ccc(F)cc1)Nc1cccc(Br)c1` it is “inactive”; for `CC(=O)Nc1ccc(NC2=CC(=O)c3ccccc3C2=O)cc1` it is “inactive”.

On to `CS(=O)(=O)c1ccc(-c2csc(-c3cccnc3)n2)cc1`, for which the Potency result was “inactive”. As to `CCCCC(=O)NC(c1ccco1)c1c(O)ccc2ccccc12` (stereo not given), the Potency result is “inactive”.

On to `O=C(O)c1nccnc1C(=O)Nc1ccccc1-c1ccccc1`, for which the Potency result was “inactive”. The same measure for `Cc1ccc(OCC(=O)N(Cc2cccs2)C2CCS(=O)(=O)C2)cc1C` (stereo not given): “inactive”; for `COC(=O)c1cccc2c1-c1ccccc1/C2=N\NC(N)=O`: “inactive”; for `C=C1CCC[C@]2(C)C[C@H]3OC(=O)C(CN4CCCCC4CO)[C@H]3CC12` (stereo not given in full): “inactive”. The same measure for `Cc1oc2ccc(OCc3ccc(Br)cc3)cc2c1C(=O)O`: “inactive”; for `COc1ccc(OC)c(C2CC(c3ccccc3)=NN2C(=S)Nc2ccccc2)c1` (stereo not given): “inactive”. Regarding `Cn1cnc([N+](=O)[O-])c1SCCO`, the Potency entry is “inactive”. The same measure for `c1ccc2c(c1)nc(Nc1ccc(N3CCCCC3)cc1)c1nncn12`: “inactive”; for `S=c1[nH]nc(C2CCCCC2)n1/N=C/c1ccc(Br)cc1`: “inactive”; for `O=C(CN1C(=O)c2cccc([N+](=O)[O-])c2C1=O)NCc1ccccc1`: “inactive”. The same measure for `COC(=O)Cc1ccc(NC(=S)NCCSc2ccc(Cl)cc2)cc1`: “inactive”; for `CCc1nnc2n1N=C(c1cccc([N+](=O)[O-])c1)CS2`: “inactive”; for `C(=N\Nc1ccccn1)/c1c[nH]c2ccccc12`: “inactive”. The same measure for `O=[N+]([O-])c1ccc(F)cc1F`: “inactive”; for `O=C(c1nn2c(C(F)(F)F)cc(-c3ccc(F)cc3)nc2c1Cl)N1CCOCC1`: “inactive”. `CN(C)C(=O)CN(C)S(=O)(=O)c1ccc(Cl)cc1`: the Potency result was “inactive”.

For `O=C(c1ccc(F)cc1)c1ccc(N2CCCCC2)cc1`, the Potency result is “inactive”. The entry for `COc1ccc(C(CNC(=O)C(Cc2ccccc2)NC(N)=O)N(C)C)cc1` (stereo not given) is “inactive”; for `N#CCN1C(=O)C(=O)N(Cc2cccc(Cl)c2)C1=O` it is “inactive”; for `CCN1CCN(c2oc(COc3ccc(Cl)cc3)nc2C#N)CC1` it is “inactive”.

The values above are taken from PubChem BioAssay AID493185 (National Center for Advancing Translational Sciences (NCATS), 2011).
